Source: PubChem BioAssay
Compounds with a hit are over-represented: about 19% of the library has one in this group of screens.
RORg inh = ROR gamma (mouse) transcription inhibition; Drosophila S2 Gal4-RORgamma UAS-luciferase reporter, 20 h; Potency, µM (series often up to 53.6 µM), for the others: top-dose activity change, negative = inhibition, hits mostly inhibitors; 310,000 tested, 5.4% active; AID 2551; note: nearly all actives have a fitted effect of over 60% in size
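Compounds are pin-transferred onto Drosophila Schneider cells expressing a copper-inducible Gal4–ROR gamma transactivation domain fusion. After 1 hr, copper sulfate is added to 700 uM final; luciferase is read 20 hr later.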
TDP1 cell noCPT = qHTS for Inhibitors of human tyrosyl-DNA phosphodiesterase 1 (TDP1): qHTS in cells in absence of CPT; Potency, µM (top dose mostly 46.2 µM), for inactives: at the highest dose activity change, negative = growth inhibition, most hits filed as inhibitors; AID 686978, 2013; 420,000 tested, 15% active; DT40 Tdp1-/- hTDP1 cells, no CPT, ATP luminescence, 48 h; note: nearly all actives have a fitted effect of over 55% in size
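Growth of hTDP1-complemented DT40 Tdp1-knockout cells is measured by ATP luminescence after at least 48 hr compound exposure at 37 °C, with DMSO substituting for the 20 nM CPT used in the parallel screen.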
Gal4-VP16 FLuc = counter-screen for ROR gamma inhibitors: Gal4-VP16 reporter; 310,000 tested, 3.5% active; Potency, µM (top dose mostly 53.6 µM), inactives show at the highest dose activity, negative = inhibition, most hits filed as inhibitors; Drosophila S2 Gal4-VP16 UAS-luciferase, luminescence, 20 h;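 note: Gal4-VP16 expression switched on by copper sulfate through the metallothionein promoter; nearly all actives have a fitted effect of over 50% in size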
TDP1 block = TDP1 (human) enzyme inhibition. AID 485290. recombinant TDP1, AlphaScreen DNA substrate cleavage. Potency, µM (doses to about 130 µM), without a hit: top-dose activity change, negative = inhibition, hits mostly inhibitors. 350,000 tested, 0.28% active; note: nearly all actives have a fitted effect of over 40% in size
Target sequence (Q9NUW8 whole entry, looked up): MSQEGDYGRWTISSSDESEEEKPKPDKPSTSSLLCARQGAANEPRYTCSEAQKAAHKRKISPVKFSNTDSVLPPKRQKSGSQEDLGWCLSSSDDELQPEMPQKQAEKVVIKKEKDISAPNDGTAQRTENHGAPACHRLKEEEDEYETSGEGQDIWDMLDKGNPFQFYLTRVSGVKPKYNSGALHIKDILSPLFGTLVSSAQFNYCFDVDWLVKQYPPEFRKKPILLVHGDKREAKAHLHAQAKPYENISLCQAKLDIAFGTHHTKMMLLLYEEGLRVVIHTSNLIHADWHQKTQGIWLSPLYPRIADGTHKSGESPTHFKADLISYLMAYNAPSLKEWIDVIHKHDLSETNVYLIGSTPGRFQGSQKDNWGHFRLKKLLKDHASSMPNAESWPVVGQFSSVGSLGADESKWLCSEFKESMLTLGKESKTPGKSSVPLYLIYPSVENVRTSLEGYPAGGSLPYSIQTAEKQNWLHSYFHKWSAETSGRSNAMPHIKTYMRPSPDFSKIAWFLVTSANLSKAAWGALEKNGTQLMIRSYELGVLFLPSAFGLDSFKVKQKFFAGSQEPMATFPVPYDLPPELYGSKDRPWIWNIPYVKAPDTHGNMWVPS
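Recombinant human Tdp1 (E. coli-expressed, 1 nM final) preincubated with compounds 15 min at room temperature, then 5'-biotin/3'-phosphotyrosine-FITC DNA substrate (15 nM final) added for 5 min. AlphaScreen beads (10 ug/ml final) added 10 min; cleavage lowers signal.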
TDP1 cell CPT = DT40-hTDP1 cell growth loss with CPT. chicken DT40 Tdp1-/-;hTDP1 cells + 20 nM CPT, ATP luminescence, 48 h. Potency, µM (highest dose often 46.2 µM), without a hit: top-dose activity change, negative = growth inhibition, most hits filed as inhibitors. 420,000 tested, 12% active; note: nearly all actives have a fitted effect of over 55% in size
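Cell growth measured by CellTiter-Glo luminescence after a minimum 48 h, 37 C compound exposure with 20 nM CPT in Tdp1-knockout DT40 cells stably expressing hTDP1, seeded 400/well; qHTS titration format.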
Numbers without * were called inactive; ? = inconclusive; . = no result shown; [ ] = dose if it differs, or a comment. Calls come from the whole dose curve; as a rule, active = well fitted curve in the direction sought with a large enough effect; inconclusive = small, poorly fitted or top-dose-only effect, or another doubt; inactive = no such curve, though single readings can be large; an effect the other way counts as inactive or inconclusive. % is set by controls: 0 for no effect and ±100 for the full control effect; potency is the fitted concentration of half-maximal effect.

SMILES | RORg inh | TDP1 cell noCPT | Gal4-VP16 FLuc | TDP1 block | TDP1 cell CPT
O=C(/C=C/c1cccc(Cl)c1)NCCc1ccccc1 | ? | -3% | 6% | -3% | -26%
O=c1oc2ccc(NS(=O)(=O)c3cccc4cccnc34)cc2s1 | 33% | 23µM* | -2% | . | 21µM*
COc1ccc(CCNC(=O)COC(=O)COc2c(C)cc(C)cc2C)cc1OC | . | 2% | . | 3% | -9%
COc1ccc(C(=O)O/N=C(\N)c2ccccc2)cc1 | ? | -23% | ? | . | -17%
CCN1C(=O)[C@H]2[C@@H](c3ccc(SC4CCCCC4)cc3)N[C@@](CC(C)C)(C(=O)OC)[C@H]2C1=O | . | 21µM* | . | -3% | ?
O=C(N/N=C/c1ccc(Br)cc1)c1ccccc1-n1cccc1 | -20% | 16µM* | 4% | 8% | ?
COc1cccc(Cn2c(=O)c(-c3ccc(F)cc3)nc3cncnc32)c1 | 2% | 2% | 4% | . | -5%
CC(C)CC(NC(=O)C1CCC(C)CC1)C(=O)OCC(=O)c1ccc(Cl)cc1 (configuration not stated) | . | -17% | . | . | -19%
CCS(=O)(=O)Nc1cc(-c2cn3ccc(C)cc3n2)ccc1C | . | 21µM* | . | 7% | ?
Cn1c(/C=N/NC(=O)c2ccccc2Br)nc2ccccc21 | -31% | 18µM* | -28% | 6% | ?
COc1ccc2ccccc2c1/C=N/N1C(=O)CSC1=S | 7.9µM* | -21% | ? | 3% | 6%
CCOC(=O)C1(C)NC(c2ccc(OC)cc2OC)C2C(=O)N(CC)C(=O)C21 (configuration not stated) | -14% | 6% | -9% | 2% | -16%
CC1CCN(C(=O)CSc2nc(-c3ccc(F)cc3)cc(C(F)(F)F)n2)CC1 | . | ? | . | -3% | 21µM*
CNC(=O)c1cc(S(=O)(=O)NC2CCCCCC2)ccc1C | . | -1% | . | 5% | ?
CC(=O)c1ccc(NC(=S)NC(=O)c2c(Cl)c(C)nn2C)cc1 | ? | -2% | -14% | -5% | 13%
CCCn1c(C(O)c2cc(OC)c(OC)c(OC)c2)nc2ccccc21 (configuration not stated) | ? | 21µM* | ? | 1% | ?
COc1ccc([N+](=O)[O-])cc1NC(=O)CC(c1ccccc1)c1ccccc1 | 0% | ? | -5% | 2% | ?
C=C1C=C(C)n2ncc(C(=O)Nc3cccc4cnccc34)c2N1 | . | 11µM* | . | . | 16µM*
COc1cc(C(=O)CCN2CCC(c3ccccc3)C2)cc(OC)c1OC (configuration not stated) | 16µM* | 5.8µM* | ? | 7% | 4.6µM*
CC[C@H](CO)Nc1nc(Nc2cccc(Cl)c2)c2ncn(C(C)C)c2n1 | ? | 9.2µM* | 3.2µM* | 0% | 9.2µM*
CCOc1cc(C2NC(=O)NC(O)(C(F)(F)F)C2C(=O)c2ccccc2)ccc1OC (configuration not stated) | 10% | -3% | 1% | 7% | -28%
CCCC12CN3CC(CCC)(CN(C1)C3c1ccc(OC(C)C)cc1)C2=O (configuration not stated) | . | 16µM* | . | . | ?
Cc1cccc(N2CC(c3nc4ccccc4[nH]3)CC2=O)c1 (configuration not stated) | 22% | -9% | 3% | 3% | -13%
CC(=O)Nc1ccc(S(=O)(=O)N2CCN(c3nc(C)cc(C)n3)CC2)cc1 | ? | 0% | 1% | 3% | -19%
CC(C)c1ccc(C2=NC(c3ccncc3)=Nc3ccc(F)cc3N2)cc1 | . | ? | . | 9% | 23µM*
CC(C)C[C@H](NC(=O)c1nc[nH]c1C(=O)N1CCN(c2ccccc2)CC1)C(=O)OCc1ccccc1 | 5µM* | -13% | ? | 12% | -30%
Cc1noc(C)c1C(=O)NC(Cc1c[nH]c2ccccc12)C(=O)O (configuration not stated) | . | -1% | . | 3% | -20%
N#Cc1ccc(S(=O)(=O)NC[C@H]2O[C@@H](n3cnc4c(N)ncnc43)[C@H](O)[C@@H]2O)cc1 | . | -2% | . | 0%[56.1 µM] | 4%
CCOc1ccccc1OCCCC(=O)Nc1nc2ccccc2[nH]1 | ? | -14% | -11% | 3% | -3%
